# Assay results reported in PubChem BioAssay (NCI).
# Several values for one entry are separate records, joined by “and”; a condition that tells them apart may be missing. Equal values may be shown once. About 79,000 compounds went through this panel and 15% of them were active in at least one assay; those are over-represented in the sample as a whole. Values without a mark were called inactive. Activity calls are given as the source filed them. Cut-off read from the data, not from the text of the source: active = growth inhibition above about 70%; inactive = the rest.
# Experiments:
# [1] = NCI Yeast Anticancer Drug Screen. Data for the rad50 strain (AID 155);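 note: 0% = growth of vehicle-only cultures of the same strain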; details: S. cerevisiae rad50 strain growth inhibition; at 50.0 µM; stronger effect = higher value
# In short: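 A DNA repair-deficient yeast mutant serves as the test organism; compound-induced growth inhibition is calculated against vehicle-treated cells.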
# [2] = NCI Yeast Anticancer Drug Screen. Data for the mec2-1 strain (AID 157); details: S. cerevisiae mec2-1 strain, at 50.0 µM, stronger effect = higher value
# In short: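 mec2-1 yeast strain, carrying an alteration in DNA damage repair or cell cycle control, was exposed to compounds; growth inhibition was measured relative to vehicle-treated controls.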
# [3] = NCI Yeast Anticancer Drug Screen. Data for the sgs1 mgt1 strain (AID 161);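 note: 0% = growth of cultures given vehicle only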; details: S. cerevisiae sgs1 mgt1 strain, at 50.0 µM, stronger effect = higher value
# In short: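 Yeast cells carrying a defined DNA-repair defect were exposed to test compounds. Growth inhibition was measured relative to vehicle-treated controls.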
# [4] = NCI Yeast Anticancer Drug Screen. Data for the cln2 rad14 strain (AID 165);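 note: 0% = growth equal to vehicle treated cultures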; details: S. cerevisiae cln2 rad14 strain, at 50.0 µM, stronger effect = higher value
# In short: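 Yeast carrying cln2 and rad14 alterations (cell cycle control and DNA damage repair) were exposed to compounds. Growth inhibition was measured against vehicle-treated controls.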
# [5] = NCI Yeast Anticancer Drug Screen. Data for the bub3 strain (AID 167); details: S. cerevisiae bub3 mutant strain, at 50.0 µM, stronger effect = higher value
# In short: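 Inhibition values come from growth of compound-treated mutant yeast normalised to vehicle-treated controls.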
# [6] = NCI Yeast Anticancer Drug Screen. Data for the mlh1 rad18 strain (AID 175); details: S. cerevisiae mlh1 rad18 strain growth inhibition; at 50.0 µM; stronger effect = higher value
# In short: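 Growth inhibition of the yeast strain was measured after compound exposure and expressed relative to vehicle-treated controls. The strain carries defined defects in DNA damage repair.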
Compound,growth inhibition [1],growth inhibition [2],growth inhibition [3],growth inhibition [4],growth inhibition [5],growth inhibition [6]
C=CCN(CC=C)c1nc2ccccc2c(=O)[nH]1,39.6% and -6.7%,24.2% and -3.7%,22.5% and -3.8%,7.9% and -60.1%,-2.25% and -12.4%,17.2% and 0.45%
O=C(O)CCC(=O)c1ccc2ccccc2c1,60% and 8.8%,21.6% and 6.95%,44.8% and -5.7%,11.2% and -14.1%,9.15% and -23.1%,44.2% and 40.7%
OC1COCOC1C1OCOCC1O (configuration not stated),11.2% and -5.6%,-2.7% and -8.35%,2.3% and 19.4%,-18.2% and -29%,-1.9% and -4.2%,-5.6% and -0.85%
CC(=O)OCC1OC(n2c(=S)n(-c3ccccc3)c(=O)c3cc(Br)ccc32)C(OC(C)=O)C(OC(C)=O)C1OC(C)=O (configuration not stated),4.85% and -36.2%,-1.9% and -27.9%,1.4% and -26.9%,5.25% and 15.2%,-14.6% and -0.3%,12.5% and -19.2%
O=C(O)CC(O)C(=O)O (configuration not stated),-2.95% and 0.45%,-20.2% and 3.55%,-39.1% and -1.05%,-19.6% and 3.85%,5.25% and -2.85%,-43% and -1.2%
COc1ccc(/C=C2/N=C(N/N=C\C(O)C(O)C(O)CO)NC2=O)cc1 (configuration not stated),1% and 34.4%,12.4% and 17.6%,3.55% and 13.3%,26.4% and 1.4%,-6.95% and 21.9%,-46% and 18.8%
CCN1C(=O)C=CC1=O,3.4% and -19.9%,-2.55% and 13.7%,11.8% and -8.5%,6.8% and -30%,8.8% and -25.5%,3.55% and -15.4%
Cc1ccc(C2=Nc3c(N)nc(N)nc3NC(c3ccccc3)C2)cc1 (configuration not stated),78.3% (active) and 79.8% (active),81.8% (active) and 79.5% (active),89.2% (active) and 89.4% (active),63.5% and 62.7%,75.8% (active) and 77.4% (active),90% (active) and 88.4% (active)
O=C(O)CCC(=O)c1cccs1,12.8% and -5.4%,4.25% and 19.6%,2.2% and -4.45%,-28.4% and -5.5%,-5.1% and -25.4%,-28.9% and -21.1%
CCc1ccc(NCc2cc(OC)c(OC)c(OC)c2)cc1,22.8% and 3.85%,-3.9% and -6.2%,25.9% and 33%,-4.45% and -2.55%,40% and 38.9%,-55.3% and -23.8%
CC1CCC2(OC1)OC1CC3C4CCC5CC(O)CCC5(C)C4CCC3(C)C1C2C (configuration not stated),22.4% and -15.3%,-29.8% and -19.3%,2.45% and -24.1%,7.15% and 0.8%,9.4% and -9.1%,26.8% and -12.7%
CC1CC(=O)C2CC1C2(C)C (configuration not stated),18% and 27.3%,-9.05% and 0.3%,-2.15% and 11.7%,-0.85% and 12.1%,6% and 14.1%,-6.1% and 23.9%
CCC(C)C(N)C(=O)O (configuration not stated),-39.2% and 2.9%,-31.7% and -21.1%,-17.4% and -2.15%,-29.3% and 5.4%,-14.1% and 4.05%,-28.9% and 5.5%
N#CC(c1ccc([N+](=O)[O-])cc1)C(CC(=O)c1ccccc1)c1ccccc1 (configuration not stated),-1.3% and -14.2%,-3% and -14.6%,-15.2% and -17.2%,-28.3% and -46.9%,37.8% and 12.6%,36.5% and 14.3%
O=C(O)Cc1ccc(C2CCC(O)CC2)cc1 (configuration not stated),2.75% and 8.45%,-5.35% and -1.85%,3.05% and 21.2%,-17.8% and -4.3%,-0.15% and 5.4%,0.9% and 1%
O=C1Nc2c(cc([N+](=O)[O-])cc2[N+](=O)[O-])C1=O,-8.6% and 3.1%,7.6% and -0.75%,-5.1% and 2.05%,-0.05% and -12.1%,-2.4% and 3.95%,-1.1% and 2.6%
COC(=O)C(C)NC(=O)c1c2nc3c(C(=O)NC(C)C(=O)OC)ccc(C)c3oc-2c(C)c(=O)c1N (configuration not stated),2.9% and 13.8%,14.7% and -7.2%,0.1% and -14.9%,22% and 15%,7.25% and -4.65%,29.1% and -4.85%
COC12C=CC(CC1)C(C)(C)C2O (configuration not stated),7.6% and 0.25%,-0.75% and -7.75%,-1.55% and -2.25%,-11% and -14.2%,7.85% and 14.7%,4.25% and 1.9%
S=c1nc[nH]c2ccccc12,-2.5% and -12.8%,-4.8% and -16.8%,-11% and 12.9%,-98.9% and -0.05%,-2.75% and -2.25%,5% and 5.65%
CSCCC(NC(=O)CN)C(=O)O (configuration not stated),8.7% and -6.35%,-14.6% and -11.8%,3% and -2.45%,14.4% and 0.15%,-7.15% and -13.8%,5.35% and -7.05%
O=C1O/C(=C(/C(=O)O)c2ccc(O)cc2)C(O)=C1c1cc2c3c(c(O)cc(C4=C(O)/C(=C(\C(=O)O)c5ccc(O)cc5)OC4=O)c3c1)OC2=O,-12.8% and -7%,-7.25% and -10.4%,-8.55% and 5.6%,-0.65% and -9.85%,-5% and -1.65%,3.4% and 4.6%
O=C1C(Br)CCCCCCCCCC1Br (configuration not stated),-26.2% and 45%,-6.4% and 11.2%,4.05% and 50%,-3.1% and 22.9%,-12.3% and 24.4%,0.9% and 36.4%
